Screening data: PubChem BioAssay, The Scripps Research Institute Molecular Screening Center
Compounds with a hit are over-represented: about 3.5% of the library has one in this group of screens.
TEAD-YAP block = TEAD-YAP interaction inhibition. HEK-TIYL cells, TEAD-Gal4/YAP UAS-luciferase luminescence. inhibition, % at 9.12 µM. 640,000 tested, 1.4% active. AID 1259422; in the data active = inhibition above about 32%;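 also: 0% = median of test compound wells and 100% = reference inhibitor wells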
MITF inh = human MITF inhibition, primary screen | AlphaScreen MITF homodimerization, bead proximity signal | inhibition, % at 2.6 µM | 650,000 tested, 0.91% active | AID 1259374; in the data active = inhibition above about 50%;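 also: 0% = vehicle wells with protein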
FBW7 activator = human FBW7 E3 ligase activation, primary screen. Q969H0. AlphaScreen FBW7–phospho-cyclin E peptide binding, activator screen. normalized activity (activation), % at 26.1 µM. 650,000 tested, 0.13% active. AID 1259310; in the data active = normalized activity above about 1.9%;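 also: purified mutant Fbw7 with reduced substrate affinity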
GPR151 ag = activates the human receptor GPR151; Q8TDV0; PathHunter beta-arrestin GPR151 cells, luminescence; activation, % at 11.2 µM; 650,000 tested, 1% active; in the data active = activation above about 4.9%;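 also: 0% = median of compound wells and 100% = cells with positive control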
Target sequence (Q8TDV0 whole entry, looked up): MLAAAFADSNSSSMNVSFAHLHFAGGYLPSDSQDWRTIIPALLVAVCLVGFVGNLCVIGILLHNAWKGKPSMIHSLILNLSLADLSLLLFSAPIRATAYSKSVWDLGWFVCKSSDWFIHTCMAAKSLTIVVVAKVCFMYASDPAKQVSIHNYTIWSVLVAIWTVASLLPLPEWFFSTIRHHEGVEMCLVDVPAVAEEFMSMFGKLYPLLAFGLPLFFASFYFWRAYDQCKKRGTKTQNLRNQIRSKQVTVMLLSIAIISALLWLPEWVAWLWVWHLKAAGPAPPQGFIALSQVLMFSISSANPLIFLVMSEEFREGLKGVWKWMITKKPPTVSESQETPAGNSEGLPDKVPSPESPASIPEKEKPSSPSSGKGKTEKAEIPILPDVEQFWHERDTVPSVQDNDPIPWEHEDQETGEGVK
An asterisk follows results filed as active.

SMILES	TEAD-YAP block	MITF inh	FBW7 activator	GPR151 ag
Fc1ccc(CN2CCOc3ccc(-c4ccncc4)cc32)cc1	43.5*	9.8	0.1	0.0
CCN(CC)CC#CC(C)(CC)OC(C)=O (stereo not drawn)	1.9	-4.6	0.0	-0.3
N#Cc1ccc(/C=N/NC(=O)c2cc(O)cc(O)c2)cc1	33.0*	-0.4	0.1	1.7
CNC(=O)c1ccccc1Nc1cc(Nc2ccc3[nH]nc(C4=CCNCC4)c3c2)ncc1C(F)(F)F	-36.1	2.4	0.3	0.7
O=C(CCN1CCN(c2ccccc2F)CC1)Nc1ccc2c(c1)CCC2	-5.2	23.5	0.5	-1.5
CC(C)N(Cc1nc(-c2ccccc2)no1)C(=O)CCN1C(=O)c2ccccc2C1=O	9.3	-8.3	0.1	3.3
Cc1[nH]n(-c2ccccc2)c(=O)c1C(=O)c1ccc(Cl)cc1	60.8*	-2.5	0.1	-1.1
CN1CCN(CCOCCOc2c(Cl)cc(Cl)cc2Cl)CC1	9.5	44.1	0.0	-0.6
CCN(c1ccc(C)c(C)c1)S(=O)(=O)c1ccc2c(c1)oc(=O)n2C	16.3	5.7	0.0	-0.5
Cc1ccc2c(CNCc3ccccc3)c(C(=O)O)[nH]c2c1	-5.7	5.2	-0.2	0.0
Cc1cc(C)nc(N/N=C/c2sc(N3CCOCC3)nc2-c2ccccc2)n1	45.8*	5.1	-0.2	1.8
CCOC(=O)N1CCN(C(c2ccccn2)c2cc(Cl)c3cccnc3c2O)CC1 (stereo not drawn)	-5.4	53.4*	0.3	-1.8
Oc1ccccc1/C=N/Nc1ccc(Cl)nn1	72.4*	51.2*	-0.1	0.4
CCOc1ccc(C2Nc3ccc(C(=O)c4ccccc4)cc3NC3=C2C(=O)CCC3)cc1 (stereo not drawn)	47.4*	17.0	0.2	1.6
CCOC(=O)c1ccc(N2C(=O)C(=O)/C(=C(/O)c3ccc(OC)cc3)C2c2ccc(C)cc2)cc1 (stereo not drawn)	3.2	-3.6	0.4	-1.4
COc1ccc(NC(=O)C(=O)NCC2CCCN2S(=O)(=O)c2ccc(C)cc2)cc1 (stereo not drawn)	60.8*	-14.9	0.1	1.7
Cc1cccc(NC(=O)c2cc([N+](=O)[O-])ccc2Cl)c1O	32.8*	10.1	0.7	-1.6
O=[N+]([O-])c1cc(F)c(N2CCOCC2)cc1N1CCCC1	21.9	2.8	0.0	-0.9
CCOC(=O)C(=N\O)/C(C)=N/NC(=O)CC#N	-5.7	71.4*	-0.1	-0.9
Cc1ccccc1/C=N/NC(=O)Cn1cnc2c1c(=O)n(C)c(=O)n2C	1.8	3.5	-0.1	3.4
CCn1nc(-c2cccc(Cl)c2)nc2c(=O)n(C)c(=O)nc1-2	-52.4	-11.5	-0.2	-8.6
COc1ccccc1NC(=S)Nc1ccc(N2CCOCC2)cc1	33.4*	17.9	-0.1	-2.2
O=C(Nc1nc(CN2CCc3ccccc3C2)cs1)c1ccc(F)cc1	32.0*	1.6	-0.2	1.0
CCC/C(O)=C1\C(=O)CC(C)(C)CC1=Nc1ccc(OC)cc1OC	55.1*	17.0	-0.1	-0.3
CCOc1ccc(C(=O)Nc2cccc(C)n2)cc1	43.0*	9.3	0.0	-9.2
SMILES	TEAD-YAP block	MITF inh	FBW7 activator	GPR151 ag
CCOC(=O)N/N=C/c1c2ccccc2cc2ccccc12	3.6	-10.1	-0.1	2.3
COc1nc(NCCc2ccc(O)cc2)nc(-c2ccc(C(=O)NC3CC3)cc2)n1	4.2	7.1	-0.1	1.0
CCCCOC(=O)Nc1nnc(C(C)C)s1	-58.5	13.4	0.0	0.0
CCOC(=O)CSc1nnnn1-c1ccccc1F	-1.2	6.0	0.5	-1.6
Cc1cccc(N=Cc2c(O)n(-c3cccc(C)c3)c(=S)[nH]c2=O)c1	-8.0	-2.2	-0.1	0.4
CN(C(=O)c1ccc(Cl)cc1)C1(C)CCS(=O)(=O)C1 (stereo not drawn)	-0.7	10.9	-0.1	-0.2
COc1cc(CN2CCN(Cc3ccccc3F)CC2)cc(OC)c1O	6.2	1.4	0.0	-1.3
COc1ccc(C)cc1Cn1c(-c2nonc2N)nc2ccccc21	52.9*	0.3	0.2	0.2
COc1ccc(-c2cc(C(F)(F)F)n3nc(C(=O)NC(C)(C)C)cc3n2)cc1OC	-7.2	-5.7	1.9*	-0.5
COc1ccc(OC)c(-n2c(C)cc(/C=C3/C(=N)N4C=C(C)SC4=NC3=O)c2C)c1	47.1*	7.0	-0.1	1.0
COC(=O)c1ccc(C2Nc3ccc4ncccc4c3C3=C2C(=O)CCC3)cc1OC (stereo not drawn)	58.5*	6.3	0.8	-0.9
Cc1ccc(/C=C/C(=O)c2ccc(O)cc2)cc1	46.6*	-1.0	-0.1	-2.3
COc1cc(C=O)ccc1OCc1ccccc1Cl	-24.1	12.0	0.1	-2.3
COc1cc(NC(=O)c2csc(-c3ccc(C(N)=O)cc3)n2)cc(OC)c1OC	36.4*	-2.6	-0.1	0.9
